sEH inh – inhibitors of human soluble epoxide hydrolase; P34913; recombinant human sEH enzymatic activity assay; inhibition, % at 2 µM; 91,000 compounds, 0.34% hits; AID 707; in the data active means inhibition above about 80%
Target sequence (P34913 whole entry, looked up): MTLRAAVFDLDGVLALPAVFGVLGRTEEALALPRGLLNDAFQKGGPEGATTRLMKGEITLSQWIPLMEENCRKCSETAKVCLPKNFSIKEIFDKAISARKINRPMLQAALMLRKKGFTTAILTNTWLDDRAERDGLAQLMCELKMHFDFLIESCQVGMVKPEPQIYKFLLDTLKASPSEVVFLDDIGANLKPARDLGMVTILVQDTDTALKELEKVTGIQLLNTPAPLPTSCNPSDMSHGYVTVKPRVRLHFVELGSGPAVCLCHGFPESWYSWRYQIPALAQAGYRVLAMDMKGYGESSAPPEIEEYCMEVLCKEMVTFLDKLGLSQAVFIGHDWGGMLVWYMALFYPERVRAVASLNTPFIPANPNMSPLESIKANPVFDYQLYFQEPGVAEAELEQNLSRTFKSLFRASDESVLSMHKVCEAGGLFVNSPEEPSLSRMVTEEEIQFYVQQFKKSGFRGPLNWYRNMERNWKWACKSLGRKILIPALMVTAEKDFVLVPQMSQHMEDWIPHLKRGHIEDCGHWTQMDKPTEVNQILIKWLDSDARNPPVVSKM
CYP2C19 activ – increases human CYP2C19 enzyme activity | recombinant CYP2C19, luciferin-H EGE luminescence; stronger effect = higher value; 0 = fully inhibited enzyme, 1 = untreated enzyme | P33261 | 96,000 tested, under 10 active | AID 1025 | activation factor at 5 µM;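 active means activation factor of at least 2 at 5 µM in the primary screen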;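 further: 0 = wells with 2.5 mM tranylcypromine and 1 = vehicle-only wells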
sEH activator – soluble epoxide hydrolase (human) activation | P34913 | purified human sEH enzymatic activity, activator screen | activation, % at 2 µM | 91,000 compounds, 0.04% hits | AID 717; in the data active means activation above about 37%
CYP2C9 inhib – human CYP2C9 inhibition. P11712. CYP2C9 Supersomes, luciferin-H conversion, luminescence. inhibition, % at 5 µM. 96,000 compounds, 20% hits. AID 777;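 active means blocking of liver enzyme CYP2C9 beyond about 50% at 5 µM, limit read from the data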
CYP2C19 inhib – human CYP2C19 inhibition; inhibition, % at 5 µM; P33261; CYP2C19 Supersomes, luciferin-H EGE luminescence, 30 min; 96,000 compounds, 21% hits;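 active means CYP2C19 inhibition above a set limit at 5 µM in the primary screen, cut at about 50% in these data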;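 further: plate controls were negative control wells for no effect and 2.5 mM tranylcypromine positive control for full effect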
CYP2C9 act – CYP2C9 (human) activation; P11712; recombinant CYP2C9, luciferin-H conversion, luminescence; stronger effect = higher value; factor 1 = untreated enzyme, 0 = blocked; activation factor at 5 µM; 96,000 compounds, 1.4% hits; AID 1024;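 active means activation factor of 2 or more for CYP2C9 at a 5 µM dose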;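 further: 0 = sulfaphenazole-blocked wells and 1 = vehicle-only wells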
Numbers without * were called inactive; · = no result given. An excerpt weighted towards active compounds, which were near 27% of everything screened.

SMILES	sEH inh	CYP2C19 activ	sEH activator	CYP2C9 inhib	CYP2C19 inhib	CYP2C9 act
CCNc1nc(NCC)nc(Nn2cnnc2)n1	-7.1	1	8.6	-12.1	2.1	1.1
COc1ccc(CNS(=O)(=O)c2cc(OCC(N)=O)c(C)cc2Cl)cc1	-2.1	0.9	3.4	11.0	7.9	0.9
O=c1cc(N2CCN(c3cccc(Cl)c3)CC2)[nH]c(=O)n1C1CCCCC1	-8.1	0.5	8.1	24.7	49.0	0.8
CN(c1ccccc1C(=O)N1CCN(c2ccccc2)CC1)S(C)(=O)=O	9.1	·	-6.1	·	·	·
O=C(NCc1ccccc1)NC1(C(=O)N2CCOCC2)CCCCC1	·	1	·	5.0	-1.7	0.9
CN1C(=O)CC(N2CCN(Cc3ccc(Cl)cc3)CC2)C1=O (stereo not given)	-19.9	0.8	21.4	6.6	23.4	0.9
Cc1ccc(NC(=O)/C(=C\c2ccc3c(c2)OCO3)NC(=O)c2ccco2)cc1	9.9	0.9	-7.1	83.8*	10.1	0.2
O=C(c1ccccc1)c1nc[nH]c1C(=O)Nc1ccccc1	20.9	0.9	-20.4	9.4	14.7	0.9
C=C(C)Cn1c(N2CCC(Cc3ccccc3)CC2)nc2c1c(=O)[nH]c(=O)n2C	0.1	·	3.5	·	·	·
CCN1CCN(Cc2cc(=O)oc3cc4c(cc23)CCC4)CC1	17.2	0.6	-16.9	17.6	37.6	0.8
COc1cccc(/C=N/n2c(SC)nnc2-c2ccccc2)c1O	-6.2	0.7	5.7	53.5*	26.4	0.5
Cc1ccc(CN2CCC(C(=O)NCCC(C)C)CC2)o1	·	1	·	13.2	4.0	0.9
COc1ccc2oc(C(F)(F)C(F)F)cc(=O)c2c1	9.6	0.5	-9.9	32.8	54.3*	0.7
CCN(CC)c1ccc(C2C(C(=O)OCCOC(C)C)=C(C)NC3=C2C(=O)CCC3)cc1 (stereo not given)	-3.1	0.7	3.6	25.4	27.4	0.7
CCOc1ccc(C2N(c3ccc(Cl)cc3)C(=O)C3CCCN32)cc1OC (stereo not given)	14.1	0.3	-16.4	48.5	65.1*	0.5
COc1ccc2sc3ccccc3c(=O)c2c1	-2.4	0.8	4.2	49.0	15.0	0.5
Cc1cccc2nc(CSCc3ccco3)cn12	·	0.4	·	0.4	63.8*	1
COC(=O)C1CCN(C(=O)COc2ccc(Cl)cc2)CC1	-3.3	0.1	7.3	30.7	85.7*	0.7
CCCC1CC(C)(c2csc(Nc3ccc(OCC)cc3)n2)OC1=O (stereo not given)	0.5	·	5.3	·	·	·
Cc1ccc2cc(CN(CC3CCCO3)S(=O)(=O)c3cccc4nsnc34)c(=O)[nH]c2c1 (stereo not given)	-1.7	0.4	-1.5	99.7*	57.2*	0
Cc1cccc(N(Cc2ccccc2F)S(C)(=O)=O)c1	·	0.5	·	25.2	51.7*	0.7
NC(=O)c1cc(Cc2ccccc2)sc1NC(=O)c1ccco1	·	0.8	·	56.0*	17.0	0.4
COc1ccc(N2Nc3n[nH]c(N)c3N2)cc1	-0.7	·	4.3	·	·	·
COCCN(C(=O)CCCC(=O)Nc1ccccn1)C(C(=O)NC1CCCCC1)c1ccc(C)cc1 (stereo not given)	-5.0	0.4	4.2	56.3*	64.1*	0.4
Cc1ccc(N2CC(C(=O)Nc3ccccc3C(=O)NC3CCCCC3)CC2=O)cc1C (stereo not given)	-7.1	·	8.3	·	·	·
SMILES	sEH inh	CYP2C19 activ	sEH activator	CYP2C9 inhib	CYP2C19 inhib	CYP2C9 act
CCOC(=O)c1ccc(NC(=O)CC2C(=O)N(c3cccc(OC)c3)C(=O)N2CCOC)cc1 (stereo not given)	14.5	0.7	-12.3	35.9	26.5	0.6
C=CCNC(=O)C1=NOC(CNC(=O)c2c(-c3ccccc3Cl)noc2C)C1 (stereo not given)	7.3	1	-5.6	0.4	3.1	1
N#Cc1cnn(-c2nc3sc4c(c3c(=O)[nH]2)CCCC4)c1N	8.9	1	-8.8	10.4	3.0	0.9
Cc1noc(/C=C/c2ccco2)c1S(=O)(=O)N1CCC(C(=O)N2CCc3ccccc3C2)CC1	·	0.6	·	73.2*	35.2	0.3
Cc1nc2ccccn2c1/C(O)=C1\C(=O)C(=O)N(CCCn2ccnc2)C1c1ccncc1 (stereo not given)	4.0	0.9	-5.8	24.2	7.0	0.8
COC(=O)CC1COc2ccccc2N1C(=O)c1ccc(C(C)(C)C)cc1 (stereo not given)	3.5	0.7	-0.8	77.1*	34.0	0.2
CCOC(=O)c1c(-n2c(C)cc(C=O)c2C)sc2c1CCCC2	-2.1	0.8	3.9	60.6*	18.0	0.4
COCc1cc(C)nc(SCC(=O)Nc2cccc3cccnc23)c1C#N	5.9	1.2	-6.1	16.4	-18.2	0.8
